MITF inhib: inhibitors of MITF, primary screen, MITF inhibitor project, cell-based, luminescence; TRPM1 promoter luciferase, 24 h; inhibition, % (concentration not given with the values); 37,000 tested, 0.28% active; AID 2240, 2010; in the data active = inhibition above about 85%; inconclusive = no clear call, values can overlap the other calls; inactive = below about 68%;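 note: human melanocyte line stably carrying TRPM1 promoter luciferase reporter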
NOMO-1 viab: NOMO-1 AML cell viability reduction, primary screen, STK33 inhibitor project, CellTiter-Glo luminescence; NOMO-1 AML viability, 72 h; 37,000 tested, 7.5% active; inhibition, % (concentration not given with the values); in the data active = inhibition above about 80%; inconclusive = no clear call, values can overlap the other calls
Shh pathway inh: Hedgehog pathway signaling inhibitors, primary screen, luminescence, Shh-LIGHT2 cells, Gli-luciferase | Shh-LIGHT2 Gli-luciferase reporter, 30 h | inhibition, % (test concentration not listed) | 22,000 tested, 2.1% active;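 active = mean inhibition across valid replicates above about 65%, limit read from the data; inconclusive = mean under the limit, yet half or more replicates past it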;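 note: pathway switched on by Shh-conditioned medium diluted 1 in 25 in low serum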
PD-1 reverse act: activators reversing PD-1 mediated T-cell inhibition, primary screen, luminescence, primary human CD4 T cells, PD-L1 beads; CellTiter-Glo 96 h; activation, % (no concentration beside the values); 29,000 tested, under 10 active; AID 2316, 2010; call rule not given here
YB-1 expression: inhibitors of YB-1 gene expression, primary screen, cell-based, fluorescence; delta delta Cp (YB-1 minus CDIP) (test concentration not listed); AID 434959, 2010; 30,000 tested, 0.37% active; U2OS, qRT-PCR YB-1 vs CDIP delta delta Cp, 16 h; active compounds read high; zero = DMSO, each unit about twofold;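 active = delta delta Cp rounded down to an integer at or above 3, about 3 SD of DMSO wells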;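 note: higher means less YB-1 transcript or more CDIP transcript relative to DMSO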
Numbers stand for hits; n = inactive; u = inconclusive; x = not tested or not shown. In the library only some 7.4% were active in any assay of this set; here they are far more common.

SMILES	MITF inhib	NOMO-1 viab	Shh pathway inh	PD-1 reverse act	YB-1 expression
C[C@H]1CN([C@@H](C)CO)C(=O)c2cc(N(C)C)ccc2O[C@@H]1CN(C)Cc1ccc(C(=O)Nc2ccccc2N)cc1	n	112	x	n	n
CCCCN1C(=O)C(O)(CC(=O)c2ccco2)c2cc(Br)ccc21 (centres undefined)	n	113	x	x	x
Cc1ccc(Cl)cc1NC(=O)CSc1nnc(-c2ccccc2)n1-c1ccccc1	n	n	x	n	x
C[C@@H]1CN([C@H](C)CO)C(=O)c2cc(NC(=O)NC3CCCCC3)ccc2O[C@@H]1CN(C)Cc1ccc(-c2ccccc2)cc1	n	87	n	x	n
O=S(=O)(NCC1CCCO1)c1ccc(Br)cc1 (centres undefined)	n	n	n	n	n
CN(C)S(=O)(=O)c1ccc2c(c1)/C(=C/c1cc3c([nH]1)CCCC3)C(=O)N2	n	n	n	n	n
C[C@@H]1CN([C@H](C)CO)C(=O)Cc2cc(NC(=O)NC3CCCCC3)ccc2O[C@H]1CN(C)Cc1ccncc1	n	n	n	n	n
CS(=O)(=O)N(CC(=O)Nc1ccc(C(F)(F)F)cc1)c1ccc(Oc2ccccc2)cc1	n	109	x	n	x
Cn1cnc([N+](=O)[O-])c1Sc1ncnc2nc[nH]c12	n	119.1	n	n	n
Cc1ccc(S(=O)(=O)Nc2ccc3c(c2)CC(=O)N([C@H](C)CO)C[C@@H](C)[C@@H](CN(C)Cc2ccccc2)O3)cc1	n	85	n	n	n
C[C@@H]1CN([C@H](C)CO)C(=O)Cc2cc(NS(=O)(=O)c3ccc(F)cc3)ccc2O[C@@H]1CN(C)Cc1ccc(Oc2ccccc2)cc1	n	114.7	n	n	n
Cc1n[nH]c(C)c1C(=O)CC1(O)C(=O)N(Cc2ccccc2)c2ccccc21 (centres undefined)	n	n	x	n	x
CNC[C@@H]1Oc2ccc(NS(=O)(=O)c3ccccc3)cc2C(=O)N([C@@H](C)CO)C[C@@H]1C	n	n	x	x	n
C[C@@H]1CN([C@@H](C)CO)C(=O)c2cc(NC(=O)NC3CCCCC3)ccc2O[C@@H]1CN(C)Cc1ccc(-c2ccccc2)cc1	n	117	n	n	n
Cc1c(C)c(C)c(CSc2ccccn2)c(C)c1C	n	n	n	n	n
C[C@H]1CN([C@@H](C)CO)C(=O)c2cc(NS(=O)(=O)c3cn(C)cn3)ccc2O[C@H]1CN(C)Cc1ccc2c(c1)OCO2	n	n	x	n	n
c1ccc(C2C3=C(CCCC3)SC3=C2CCCC3)cc1	n	98	n	n	n
C[C@@H]1CN([C@@H](C)CO)C(=O)c2cc(NC(=O)C3CCCCC3)ccc2O[C@@H]1CN(C)Cc1ccc(Oc2ccccc2)cc1	n	115	n	n	n
O=C1/C(=C/c2ccc3ccccc3c2)COc2ccccc21	n	113.0	n	n	n
C[C@@H]1CN([C@@H](C)CO)C(=O)c2cccc(NC(=O)C3CC3)c2O[C@H]1CN(C)C(=O)NC1CCCCC1	n	n	n	n	n
C[C@H]1CN([C@@H](C)CO)C(=O)c2cc(NC(=O)Nc3ccc4c(c3)OCO4)ccc2O[C@H]1CN(C)Cc1ccncc1	n	95	x	n	n
COc1ccc(NC(=O)N(C)C[C@H]2Oc3ccc(NC(=O)NC(C)C)cc3CC(=O)N([C@@H](C)CO)C[C@H]2C)cc1	n	n	n	n	n
COc1ccc(CN(C)C[C@H]2Oc3ccc(NC(=O)C4CCCCC4)cc3C(=O)N([C@H](C)CO)C[C@H]2C)cc1	n	n	n	x	n
C[C@@H]1CN([C@@H](C)CO)C(=O)c2cc(N(C)C)ccc2O[C@@H]1CN(C)Cc1ccc(C(=O)Nc2ccccc2N)cc1	n	110	x	n	n
C[C@@H]1CN([C@@H](C)CO)C(=O)c2cc(NC(=O)Nc3ccc(F)cc3)ccc2O[C@@H]1CN(C)Cc1ccc(Cl)c(Cl)c1	n	113	85	n	n
SMILES	MITF inhib	NOMO-1 viab	Shh pathway inh	PD-1 reverse act	YB-1 expression
C[C@H](CO)N1C[C@H](C)[C@H](CN(C)Cc2ccc(Cl)c(Cl)c2)Oc2ccc(NS(=O)(=O)c3ccc(F)cc3)cc2CC1=O	n	107.3	n	n	n
C[C@H](CO)N1C[C@H](C)[C@H](CN(C)Cc2ccncc2)Oc2ccc(NC(=O)Cc3cn(C)c4ccccc34)cc2C1=O	n	n	n	n	n
C[C@H](CO)N1C[C@H](C)[C@H](CN(C)CC2CCCCC2)Oc2ccc(NC(=O)Nc3ccc(C(F)(F)F)cc3)cc2C1=O	n	116	n	n	n
COc1ccc(Cl)cc1NC(=O)C(C)NS(=O)(=O)c1ccc(C)cc1 (centres undefined)	n	n	x	x	x
C[C@H]1CN([C@@H](C)CO)C(=O)Cc2cc(NS(=O)(=O)c3ccc(F)cc3)ccc2O[C@@H]1CN(C)Cc1ccc(C(F)(F)F)cc1	n	90	n	x	n
CC(CCc1ccccc1)N=c1c([N+](=O)[O-])nn(-c2ccccc2)n1O (centres undefined)	n	n	x	n	x
Cc1cc(C(=O)Nc2cccc3c2O[C@@H](CN(C)S(=O)(=O)c2ccc(Cl)cc2)[C@@H](C)CN([C@H](C)CO)C3=O)n(C)n1	n	n	78	n	n
C[C@@H]1CN([C@@H](C)CO)C(=O)c2cc(NC(=O)Nc3ccccc3)ccc2O[C@H]1CN(C)Cc1ccc(Cl)c(Cl)c1	u	124	n	n	n
C[C@H](CO)N1C[C@H](C)[C@H](CN(C)Cc2ccc(C(=O)O)cc2)Oc2ccc(NS(=O)(=O)c3ccc(F)cc3)cc2CC1=O	n	n	x	x	n
CCc1cccc(C)c1NC(=O)CSc1nc2ccccc2c(=O)n1-c1ccc(C)cc1	n	n	x	n	x
C[C@H]1CN([C@@H](C)CO)C(=O)c2cccc(NC(=O)c3ccncc3)c2O[C@H]1CN(C)C(=O)Nc1ccc(F)cc1	n	n	n	n	n
Cc1cc(C)c2c(n1)sc1c(Sc3nnc(-c4ccncc4)o3)ncnc12	n	n	x	n	n
COc1ccc(-c2nc3cc(C(C)C)ccc3o2)cc1NC(=O)COc1ccc(C)cc1	n	n	x	n	x
C[C@@H]1CN([C@@H](C)CO)C(=O)c2cc(NC(=O)Nc3ccc(F)cc3)ccc2O[C@@H]1CN(C)C(=O)Nc1ccc(C(F)(F)F)cc1	n	105	n	n	n
C[C@H]1CN([C@@H](C)CO)C(=O)Cc2cc(NS(C)(=O)=O)ccc2O[C@@H]1CN(C)Cc1ccc(Oc2ccccc2)cc1	n	n	n	n	n
C[C@H]1CN([C@@H](C)CO)C(=O)c2cc(NC(=O)Nc3ccc(F)cc3)ccc2O[C@H]1CN(C)Cc1ccc(Cl)c(Cl)c1	n	99	x	n	n

Screens deposited in PubChem by Broad Institute.
